# Screening data as filed in PubChem BioAssay.
# SMN2 splice up = increases expression of the SMN2 splice variant; Potency, µM (titrated, usually from 46.1 µM), for inactives: at the top dose activity change, positive = activation, most hits filed as activators; 210,000 compounds, 2.8% hits; HEK293 SMN2-luciferase splicing reporter, luminescence, 30-36 h; AID 1458; note: % of control where 0% means no effect; nearly all actives have a fitted effect of over 55% in size
#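 HEK293 cells carry an SMN2 minigene-luciferase reporter in which exon 7 inclusion puts luciferase in frame. Cells were seeded at 2000 cells/well, attached for 10-12 hours, then exposed to compounds for 30-36 hours at 37C before ONE-Glo luminescence.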
# ELG1 genotox = inducers of genotoxicity in HEK293T ELG1-luciferase cells | HEK293T ELG1-luciferase reporter, luminescence, 16 h | Potency, µM (titrated, usually from 46 µM), inactives show at the highest dose activity change, positive = activation, hits mostly activators | 330,000 compounds, 1.3% hits; note: % of control where 0% means no effect; nearly all actives have a fitted effect of over 60% in size
#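 Step 1: seed 2,000 HEK293T ELG1-luciferase cells per well. Step 2: add compound or DMSO, incubate 16 hr at 37 °C. Step 3: ONE-Glo, 30 min at room temperature, read luminescence.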
# Rab9 promoter act = Rab9 promoter activation; Huh7 Rab9 promoter-luciferase reporter, luminescence, 24 h; Potency, µM (titrated, usually from 9.22 µM), without a hit: top-dose activation, negative = inhibition, usual class: activators; 320,000 compounds, 2.8% hits; note: % of control where 0% means no effect; nearly all actives have a fitted effect of over 60% in size
#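 Luciferase signal after 10 min detection reagent at ambient indicates Rab9 promoter upregulation; stably transfected Huh7 cells were treated 24 h with compound in DMSO at 37 °C, 5% CO2.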
# FLuc modulator = counter-screen for miR-21 project: firefly luciferase inhibitors or activators. P08659. purified FLuc, Km substrates, luminescence inhibition. 360,000 compounds, 6.9% hits. Potency, µM (series often up to 57.5 µM), inactives show top-dose activity change, negative = inhibition, actives largely listed as inhibitors. AID 588342;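 note: plate controls were vehicle for no effect and reference inhibitor for full effect; nearly all actives have a fitted effect of over 55% in size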
# Target sequence (P08659 whole entry, looked up): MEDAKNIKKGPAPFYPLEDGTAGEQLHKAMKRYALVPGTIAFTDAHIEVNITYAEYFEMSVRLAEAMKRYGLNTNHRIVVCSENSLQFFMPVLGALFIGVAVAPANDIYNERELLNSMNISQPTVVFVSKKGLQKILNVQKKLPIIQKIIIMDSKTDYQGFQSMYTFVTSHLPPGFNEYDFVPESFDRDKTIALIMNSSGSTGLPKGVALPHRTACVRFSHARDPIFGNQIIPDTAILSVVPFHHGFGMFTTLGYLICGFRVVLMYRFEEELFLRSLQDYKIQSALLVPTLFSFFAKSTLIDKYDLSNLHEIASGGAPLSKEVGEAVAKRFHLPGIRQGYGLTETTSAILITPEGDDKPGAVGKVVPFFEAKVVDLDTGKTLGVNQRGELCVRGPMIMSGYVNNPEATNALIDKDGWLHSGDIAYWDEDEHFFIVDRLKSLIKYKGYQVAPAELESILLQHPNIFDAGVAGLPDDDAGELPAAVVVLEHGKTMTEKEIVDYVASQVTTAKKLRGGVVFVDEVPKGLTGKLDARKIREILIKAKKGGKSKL
#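 Purified P. pyralis luciferase, 10 nM final, with Km-level 10 uM D-luciferin and 10 uM ATP in 50 mM Tris acetate pH 7.5, 10 mM Mg acetate, 0.01% Tween-20, 0.05% BSA; 6-point qHTS titration about 60 µM downward; luminescence read.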
# KinaseGlo FLuc = blocks Kinase-Glo luciferase, a counter-screen artifact; Potency, µM (top dose mostly 38.3 µM), without a hit: at the highest dose activity change, negative = inhibition, usual class: inhibitors; 200,000 compounds, 0.28% hits; AID 1379; Q27757; Kinase-Glo luciferase, ATP luminescence, 8 min; note: % is set by controls: 0 for no effect and ±100 for the full control effect; nearly all actives have a fitted effect of over 60% in size
#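 Recombinant Kinase-Glo luciferase, 10 uM ATP (linear range), luciferin; imidazole pH 7.2 / KCl / MgCl2 / Tween / BSA buffer; 8 min RT; luminescence.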
# NPC1 promoter act = activates the NPC1 promoter. 320,000 compounds, 2.4% hits. Huh7 NPC1 promoter luciferase reporter, 24 h. AID 485313. Potency, µM (top dose mostly 9.22 µM), for inactives: at the top dose activation, hits mostly activators; note: % of control where 0% means no effect; nearly all actives have a fitted effect of over 60% in size
#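 Stable NPC1-promoter luciferase Huh7 line; cpd (DMSO) 24 h, 37 °C, 5% CO2; Amplite luciferase reagent 10 min RT; luminescence readout. qHTS format.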
# * marks the source's active call; other numbers are inactive results; ? = inconclusive; nt = not tested or not shown; [ ] = remark or other dose. Compounds with a hit are over-represented: about 7.3% of the library has one in this group of screens. Calls come from the whole dose curve; as a rule, active = well fitted curve in the direction sought with a large enough effect; inconclusive = small, poorly fitted or top-dose-only effect, or another doubt; inactive = no such curve, though single readings can be large; an effect the other way counts as inactive or inconclusive. Potency is the fitted concentration of half-maximal effect.
SMILES,SMN2 splice up,ELG1 genotox,Rab9 promoter act,FLuc modulator,KinaseGlo FLuc,NPC1 promoter act
Cc1ccc2cccc(NC(=O)c3ccc(-c4ccc(Br)cc4)o3)c2n1,-2%,nt,nt,0%,nt,nt
CC1Cn2c(C(=O)NCc3ccccc3Cl)cc3cccc(c32)S1 (centres undefined),nt,nt,nt,4%,nt,nt
O=C(Nc1nnc(C2CC2)s1)c1cccs1,nt,?,3.2µM*,?,nt,2.8µM*
CC(C)Oc1ccc(C(=O)Nc2nc3c(s2)CC(C(C)(C)C)CC3)cc1 (centres undefined),nt,nt,nt,-14%,nt,nt
Fc1ccc(OCc2cc(-c3ccccc3)no2)cc1,nt,21µM*,3.2µM*,5.4µM*,nt,2.8µM*
COc1ccc2nc(NNC(=O)c3cc(=O)c4ccccc4o3)sc2c1,nt,6%,20%,2.7µM*,nt,16%
O=c1nc(/C=C/c2ccc(O)c(O)c2)oc2ccccc12,nt,21µM*,?,8.5µM*,nt,?
COc1cc(-c2ccccc2)nc2ccccc12,-43%,-3%,7%,-13%,6%,-2%
Cc1ccc(NC(=O)COC(=O)Cn2c(C)csc2=O)cc1C,7%,-2%,0%,-11%,0%,1%
Cc1cc(C(=O)CSc2nnc(C3CC3)n2C2CC2)c(C)n1C(C)C,nt,4%,5%,12µM*,nt,6%
CC(=O)c1cnc(Nc2cccc(Cl)c2Cl)s1,13µM*,?,?,?,-5%,23%
CCN(CC)c1ccc(NC(=O)CSc2nnc(C)c(=O)[nH]2)cc1,10%,nt,nt,?,nt,nt
COc1ccccc1C(=O)N(CCC1CCCN1C)c1nc2ccccc2s1 (centres undefined),-14%,?,-4%,4.8µM*,-8%,-3%
O=c1[nH]c(=S)c2[nH]c(=O)n(-c3ccccc3)c2[nH]1,-4%[9.22 µM],nt,nt,nt,-5%[7.66 µM],nt
Cc1nn(CC(C)C)c(=S)[nH]c1=O,5.6µM*,-4%,-9%,0%,0%,-4%
COc1ccc(NC(=O)Nc2nccs2)cc1,14µM*,?,21%,6.7µM*,-15%,5%
Nc1cc([N+](=O)[O-])ccc1C(=O)O,-6%,nt,nt,nt,nt,nt
CC(=O)Nc1ccc(S(=O)(=O)N2CCN(c3ccc(C)c(C)c3)CC2)cc1,-11%,nt,nt,-1%,nt,nt
CCOCCCn1c(SCC(=O)Nc2ccccc2OC)nc2c(oc3ccccc32)c1=O,-8%,nt,nt,5%,nt,nt
Cc1cccn2c(=O)c(C(=O)NCc3ccccc3Cl)c(O)nc12,-1%,nt,nt,-3%,nt,nt
COc1ccc2sc(N(CCCN(C)C)C(=O)c3nc4ccccc4s3)nc2c1,10%,4%,12%,-11%,3%,0%
C=CCn1c(NCc2ccc(OC)cc2O)nc2ccccc21,nt,13%,?,19µM*,nt,?
Cc1ccc(-c2ccc(=O)n(CC(=O)Nc3ccc(C(C)C)cc3)n2)cc1,-2%,nt,nt,?,nt,nt
CN(C)S(=O)(=O)Oc1cccc(C(=O)Nc2cccc(Cl)c2)c1,?,0%,?,13µM*,1%,?
CCn1c(CCCOc2ccc(Cl)cc2Cl)nnc1SCC(=O)Nc1cccc(F)c1,8%,0%,-5%,9.5µM*,-2%,1%
SMILES,SMN2 splice up,ELG1 genotox,Rab9 promoter act,FLuc modulator,KinaseGlo FLuc,NPC1 promoter act
COCCNC(=O)c1cc(-c2cccnc2)nc2ccc(Br)cc12,9%,0%,4%,?,1%,0%
Oc1c(/C=N/c2ccccn2)sc2ccccc12,nt,?,?,0.54µM*,nt,22%
COc1ccc(/C=C\c2onc(C)c2S(=O)(=O)N2CCC(C(=O)Nc3cccc(OC)c3)CC2)cc1,-35%,nt,nt,-6%,nt,nt
COc1cc2cc(CNc3ccccc3)c(=O)n(CC(=O)Nc3cc(C)cc(C)c3)c2cc1OC,nt,nt,nt,-1%,nt,nt
COc1ccc(-n2c(C)cc(C3=NNC(=NC4CC4)SC3)c2C)cc1,4µM*,?,0%,5.4µM*,-6%,-2%
CC(=NC1CCCC1)c1c(C)[nH]n(-c2nc3ccccc3s2)c1=O,?,?,?,3.4µM*,-6%,?
CCCCC[C@H](O)/C=C/C=C\C/C=C\CCCCC(=O)O,-10%,nt,nt,nt,-1%,nt
O=C(N/N=C/c1ccccn1)c1ccc(Cl)c(Cl)c1,nt,21µM*,2%,?,nt,0%
CCOc1ccc(-c2nnc(N)s2)cc1,11µM*,11µM*,?,13µM*,-6%,?
COc1cc2c(C#N)c(N3CCCC3)nc(N)c2c(N)n1,nt,11%,-1%,17µM*,nt,-1%
Cc1ccc(S(=O)(=O)NCCc2nnc3ccc(SCc4ccccc4F)nn23)cc1,nt,nt,nt,-9%,nt,nt
O=C(CSCc1ccc(F)cc1)Nc1nc2c(s1)CCCC2,-6%,-1%,7%,-12%,11%,-5%
Cc1ccc(N2C(=O)c3ccc(N)cc3C2=O)cc1,nt,3.7µM*,4µM*,7.6µM*,nt,3.5µM*
COc1ccc(-c2cc(=NC(CC(C)C)C(=O)O)c3cc(C)ccc3o2)cc1 (centres undefined),11µM*,?,3%,0.85µM*,2%,?
Cc1cn2c(=O)cc(COC(=O)c3cccc(NC(=O)COc4ccccc4Cl)c3)nc2s1,nt,nt,nt,4.8µM*,nt,nt
Cc1ccc(C(=O)OCC(=O)c2ccc(CC(=O)N3CCOCC3)s2)cc1C,nt,1%,-4%,24µM*,nt,2%
Cc1cc(C)cc(NC(=O)CSc2nc(-c3ccccc3)c3cc(F)ccc3n2)c1,2%,nt,nt,-1%,nt,nt
CCCc1cc(C(=O)Nc2cccc(Cl)c2)no1,16%,15µM*,-3%,1.9µM*,-9%,0%
COc1ccc(-c2nc(SCC(=O)c3ccc(OC)c(Br)c3)n[nH]2)cc1,nt,nt,nt,0%,nt,nt
COc1ccc2c(c1)CCc1c(C(=O)NCC(C)C)noc1-2,4.5µM*,13µM*,1.4µM*,3.4µM*,-2%,1.1µM*
CCCCc1c(C)c2ccc(OCC(C)=O)cc2oc1=O,16µM*,5.2µM*,2.8µM*,19µM*,-21%,3.2µM*
COC(=O)COc1ccc2cc(-c3ccc(OC)cc3)c(=O)oc2c1,nt,4%,0%,?,nt,-3%
Cc1ccc(C)c(/C=C2\N=C(c3ccccc3F)OC2=O)c1,nt,2%,6%,?,nt,-8%
Cc1ccccc1NC(=O)Nc1ccccn1,nt,13%,?,-11%,nt,?
Cn1ncc(Br)c1C(=O)Nc1c(F)c(F)cc(F)c1F,25µM*,17%,-5%,0%,0%,-6%
